Our source for the Percent Effect values is ChEMBL document CHEMBL3988442, “University of Dundee, Small-Polar-MMV Screening Library” (2021).

Each structure is given as a SMILES string. For some of these results: Results with a measured potency or affinity are listed apart.

Common to all, as to set-up: scale not given: direction of the effect not stated beside the values
Assay [1] concerns the target Protein translocase subunit SecA (Escherichia coli (strain K12)) (UniProt P10408). The experiment in a line: Assay to Identify E. coli SecA ATPase Inhibitors. Format: functional. To be noted: 30 µM.
In assay [2] the target is T1, Ubiquitin-activating enzyme e1, putative (Leishmania donovani (strain BPK282A1)) (UniProt E9BSI1).
T1 sequence (whole entry): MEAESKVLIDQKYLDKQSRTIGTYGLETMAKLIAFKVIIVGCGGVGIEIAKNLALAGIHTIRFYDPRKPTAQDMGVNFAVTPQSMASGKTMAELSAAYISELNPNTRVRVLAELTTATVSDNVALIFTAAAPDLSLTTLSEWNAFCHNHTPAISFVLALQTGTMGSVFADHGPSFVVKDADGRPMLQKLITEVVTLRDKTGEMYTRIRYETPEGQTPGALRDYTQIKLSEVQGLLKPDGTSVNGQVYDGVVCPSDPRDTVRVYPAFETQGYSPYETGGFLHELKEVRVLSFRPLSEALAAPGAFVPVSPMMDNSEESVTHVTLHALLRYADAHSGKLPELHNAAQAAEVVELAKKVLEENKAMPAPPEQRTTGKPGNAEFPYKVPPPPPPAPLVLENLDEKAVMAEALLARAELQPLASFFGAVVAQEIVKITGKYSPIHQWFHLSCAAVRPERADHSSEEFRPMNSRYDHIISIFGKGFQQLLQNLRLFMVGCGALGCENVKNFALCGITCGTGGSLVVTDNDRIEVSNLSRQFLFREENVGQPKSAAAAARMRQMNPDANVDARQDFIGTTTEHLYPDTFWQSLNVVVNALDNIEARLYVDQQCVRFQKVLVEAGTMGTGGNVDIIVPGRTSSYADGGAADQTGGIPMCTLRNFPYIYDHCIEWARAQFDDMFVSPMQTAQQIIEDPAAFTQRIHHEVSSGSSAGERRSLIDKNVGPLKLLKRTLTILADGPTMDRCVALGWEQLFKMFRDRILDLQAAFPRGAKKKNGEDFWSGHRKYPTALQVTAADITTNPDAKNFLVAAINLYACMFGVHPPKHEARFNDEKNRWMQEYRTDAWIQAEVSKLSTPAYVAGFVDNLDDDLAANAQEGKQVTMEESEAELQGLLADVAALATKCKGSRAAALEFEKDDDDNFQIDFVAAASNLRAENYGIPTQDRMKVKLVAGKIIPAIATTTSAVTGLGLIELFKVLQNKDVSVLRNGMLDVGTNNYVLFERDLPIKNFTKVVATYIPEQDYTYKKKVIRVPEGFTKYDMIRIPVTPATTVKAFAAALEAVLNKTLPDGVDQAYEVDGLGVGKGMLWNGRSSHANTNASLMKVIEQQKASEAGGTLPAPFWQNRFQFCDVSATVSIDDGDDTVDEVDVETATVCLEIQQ
The experiment in a line: Leishmania donovani Ubiquitin Activating Enzyme (LdE1). Type of assay: functional. To be noted: 30 µM.

The target in assay [3] is AMP-activated protein kinase, AMPK (Homo sapiens) (UniProt P54646+O43741+P54619+Q9UGJ0+Q9Y478+Q13131+Q9UGI9). Put plainly: AMP-dependent Kinase enzyme assay. An in vitro enzyme assay that detects ADP turnover that is directly proportional to AMPK activity. This uses naive AMPK that is activated during the assay with MK-8722. Format: functional. The note with it: 30 µM.

The target in assay [4] is Sialic acid-binding Ig-like lectin 9 (Homo sapiens) (UniProt Q9Y336). Put plainly: Hs-Siglec9 ALPHAscreen SOP 20170721. The note with it: 10 µM. (In Alpha technology, singlet oxygen from a donor bead excites a nearby acceptor bead.)
Sequence of Sialic acid-binding Ig-like lectin 9 (Homo sapiens) (Q9Y336 whole entry): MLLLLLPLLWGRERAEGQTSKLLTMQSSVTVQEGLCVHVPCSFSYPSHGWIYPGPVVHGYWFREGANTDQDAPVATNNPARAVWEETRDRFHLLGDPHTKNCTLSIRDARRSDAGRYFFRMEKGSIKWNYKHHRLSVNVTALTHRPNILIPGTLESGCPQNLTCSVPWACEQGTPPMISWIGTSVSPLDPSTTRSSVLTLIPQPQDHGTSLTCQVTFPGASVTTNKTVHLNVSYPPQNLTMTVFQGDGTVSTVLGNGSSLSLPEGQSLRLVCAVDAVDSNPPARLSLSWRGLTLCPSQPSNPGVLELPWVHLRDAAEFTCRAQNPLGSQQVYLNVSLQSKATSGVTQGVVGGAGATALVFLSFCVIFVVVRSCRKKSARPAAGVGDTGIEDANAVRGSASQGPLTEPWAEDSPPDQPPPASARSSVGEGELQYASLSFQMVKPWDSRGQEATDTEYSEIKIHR
Assay [5] concerns Trypanosoma cruzi. Put plainly: Trypanosoma cruzi phosphomannomutase and mannose-1-phosphate guanylyltransferase assay. Type of assay: functional. To be noted: 10 µM.
Assay [6] concerns the target T2, Arginase-2, mitochondrial (Homo sapiens) (UniProt P78540).
T2 sequence (whole entry): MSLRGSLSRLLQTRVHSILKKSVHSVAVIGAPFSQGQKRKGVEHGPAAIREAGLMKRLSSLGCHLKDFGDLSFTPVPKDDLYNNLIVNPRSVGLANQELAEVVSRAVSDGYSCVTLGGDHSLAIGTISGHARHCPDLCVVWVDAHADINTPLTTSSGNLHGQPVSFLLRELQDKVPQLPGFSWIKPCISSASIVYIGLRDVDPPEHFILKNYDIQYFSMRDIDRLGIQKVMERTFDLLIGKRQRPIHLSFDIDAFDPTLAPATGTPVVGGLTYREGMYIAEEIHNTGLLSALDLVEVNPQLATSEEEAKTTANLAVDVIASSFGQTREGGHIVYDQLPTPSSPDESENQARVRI
The experiment in a line: in vitro enzyme assay to detect the production of urea directly proportional to the activity of Arginase II. Note: in the data most compounds retested in dose-response had high values. Type of assay: functional. To be noted: 33.3 µM.

In assay [7] the target is T3, Proteasome subunit beta (Trypanosoma cruzi) (UniProt O96673).
T3 sequence (whole entry): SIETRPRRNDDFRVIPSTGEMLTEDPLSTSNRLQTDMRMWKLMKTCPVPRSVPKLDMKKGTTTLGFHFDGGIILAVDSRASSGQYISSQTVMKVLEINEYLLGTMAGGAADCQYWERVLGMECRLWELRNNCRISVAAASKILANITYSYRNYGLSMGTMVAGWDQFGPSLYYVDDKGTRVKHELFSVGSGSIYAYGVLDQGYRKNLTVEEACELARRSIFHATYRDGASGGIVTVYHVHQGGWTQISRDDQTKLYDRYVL
Put plainly: Trypanosoma cruzi proteasome chymotrypsin-like activity (TcProtChymo) assay. Note: in the data most compounds retested in dose-response had high values. Format: functional. To be noted: 9.37 µM.

The species entered for assay [8] is Homo sapiens. The experiment in a line: To identify inhibition of the IFN signalling (Jak-Stat) pathway via expression of an eGFP reporter gene under the control of an IFN-stimulated response element (ISRE) containing MxA promoter. The note with it: 30 µM. Format: functional.
Assay [9] concerns the target T4, Tyrosyl-tRNA synthetase, putative (Trypanosoma cruzi (strain CL Brener)) (UniProt Q4DSP6).
T4 sequence (whole entry): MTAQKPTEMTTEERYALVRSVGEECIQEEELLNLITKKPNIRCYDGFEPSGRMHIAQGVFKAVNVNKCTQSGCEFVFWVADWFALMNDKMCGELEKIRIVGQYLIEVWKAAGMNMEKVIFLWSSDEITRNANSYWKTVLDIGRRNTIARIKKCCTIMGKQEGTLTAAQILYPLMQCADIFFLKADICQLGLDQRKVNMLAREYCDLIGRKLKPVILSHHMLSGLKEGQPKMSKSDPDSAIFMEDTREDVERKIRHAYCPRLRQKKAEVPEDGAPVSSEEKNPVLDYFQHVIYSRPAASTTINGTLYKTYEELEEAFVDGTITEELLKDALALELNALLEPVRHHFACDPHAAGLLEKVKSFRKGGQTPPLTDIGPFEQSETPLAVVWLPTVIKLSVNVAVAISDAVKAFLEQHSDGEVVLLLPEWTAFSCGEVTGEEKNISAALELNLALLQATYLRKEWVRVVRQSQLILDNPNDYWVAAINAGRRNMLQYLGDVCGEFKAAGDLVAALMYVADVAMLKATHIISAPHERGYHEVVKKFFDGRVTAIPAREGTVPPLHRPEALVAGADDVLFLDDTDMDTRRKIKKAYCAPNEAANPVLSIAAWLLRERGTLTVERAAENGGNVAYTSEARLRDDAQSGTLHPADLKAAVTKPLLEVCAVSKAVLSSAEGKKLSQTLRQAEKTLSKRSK
The experiment in a line: Trypanosoma cruzi tyrosyl tRNA synthetase (TcYRS) _High Tyrosine SOP. Note: in the data most compounds retested in dose-response had high values. Format: functional. The note with it: 30 µM.

Assay [10] concerns the target T4, Tyrosyl-tRNA synthetase, putative (Trypanosoma cruzi (strain CL Brener)). The experiment in a line: Trypanosoma cruzi tyrosyl tRNA synthetase (TcYRS) SOP. Format: functional. The note with it: 30 µM.
Assay [11] deals with Chromo domain-containing protein 1 (Saccharomyces cerevisiae (strain ATCC 204508 / S288c) (Baker's yeast)) (UniProt P32657). Put plainly: ScCHD-1 Enzyme Inhibition Assay. Note: in the data most compounds retested in dose-response had high values. Type of assay: functional. The note with it: 30 µM.
Sequence of Chromo domain-containing protein 1 (Saccharomyces cerevisiae (strain ATCC 204508 / S288c) (Baker's yeast)) (P32657 whole entry, the tested form may be a part): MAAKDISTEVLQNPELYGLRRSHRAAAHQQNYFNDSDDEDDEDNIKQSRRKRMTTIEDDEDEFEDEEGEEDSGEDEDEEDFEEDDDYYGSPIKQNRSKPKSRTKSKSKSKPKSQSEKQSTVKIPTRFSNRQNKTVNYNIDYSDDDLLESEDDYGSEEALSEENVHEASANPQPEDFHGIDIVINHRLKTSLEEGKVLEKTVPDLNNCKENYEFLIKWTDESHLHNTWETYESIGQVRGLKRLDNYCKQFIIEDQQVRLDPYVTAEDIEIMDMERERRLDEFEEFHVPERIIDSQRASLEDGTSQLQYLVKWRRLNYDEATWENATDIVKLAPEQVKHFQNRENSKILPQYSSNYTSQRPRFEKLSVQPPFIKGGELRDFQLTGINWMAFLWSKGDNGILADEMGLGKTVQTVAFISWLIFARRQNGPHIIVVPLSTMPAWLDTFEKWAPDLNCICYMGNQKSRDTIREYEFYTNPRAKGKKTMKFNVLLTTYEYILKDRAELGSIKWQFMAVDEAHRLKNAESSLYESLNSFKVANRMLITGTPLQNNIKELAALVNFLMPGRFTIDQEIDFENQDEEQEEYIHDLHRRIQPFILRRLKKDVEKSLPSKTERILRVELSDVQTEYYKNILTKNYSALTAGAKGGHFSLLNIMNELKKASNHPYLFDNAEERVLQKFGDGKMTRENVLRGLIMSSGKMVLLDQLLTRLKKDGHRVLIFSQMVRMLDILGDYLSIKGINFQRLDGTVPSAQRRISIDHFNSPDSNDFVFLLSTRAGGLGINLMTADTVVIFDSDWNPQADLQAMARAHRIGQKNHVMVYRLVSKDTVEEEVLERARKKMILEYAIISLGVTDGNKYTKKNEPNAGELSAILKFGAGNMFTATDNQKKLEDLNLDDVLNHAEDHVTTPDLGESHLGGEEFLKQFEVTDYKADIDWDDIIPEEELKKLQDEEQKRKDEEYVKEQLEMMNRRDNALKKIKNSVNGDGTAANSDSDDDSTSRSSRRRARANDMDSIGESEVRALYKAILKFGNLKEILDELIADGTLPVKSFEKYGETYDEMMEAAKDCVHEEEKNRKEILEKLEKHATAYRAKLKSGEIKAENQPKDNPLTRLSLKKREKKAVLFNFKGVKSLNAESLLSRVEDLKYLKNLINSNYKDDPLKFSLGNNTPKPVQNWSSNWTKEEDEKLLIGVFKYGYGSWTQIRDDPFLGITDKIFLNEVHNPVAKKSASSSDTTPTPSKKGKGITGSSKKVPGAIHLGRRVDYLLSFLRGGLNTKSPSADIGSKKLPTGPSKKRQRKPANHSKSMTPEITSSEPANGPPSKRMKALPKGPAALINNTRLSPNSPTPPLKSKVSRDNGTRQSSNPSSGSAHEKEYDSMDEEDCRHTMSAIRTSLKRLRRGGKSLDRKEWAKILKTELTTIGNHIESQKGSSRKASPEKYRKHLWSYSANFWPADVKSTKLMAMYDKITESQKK

Sequence of Protein translocase subunit SecA (Escherichia coli (strain K12)) (P10408 whole entry): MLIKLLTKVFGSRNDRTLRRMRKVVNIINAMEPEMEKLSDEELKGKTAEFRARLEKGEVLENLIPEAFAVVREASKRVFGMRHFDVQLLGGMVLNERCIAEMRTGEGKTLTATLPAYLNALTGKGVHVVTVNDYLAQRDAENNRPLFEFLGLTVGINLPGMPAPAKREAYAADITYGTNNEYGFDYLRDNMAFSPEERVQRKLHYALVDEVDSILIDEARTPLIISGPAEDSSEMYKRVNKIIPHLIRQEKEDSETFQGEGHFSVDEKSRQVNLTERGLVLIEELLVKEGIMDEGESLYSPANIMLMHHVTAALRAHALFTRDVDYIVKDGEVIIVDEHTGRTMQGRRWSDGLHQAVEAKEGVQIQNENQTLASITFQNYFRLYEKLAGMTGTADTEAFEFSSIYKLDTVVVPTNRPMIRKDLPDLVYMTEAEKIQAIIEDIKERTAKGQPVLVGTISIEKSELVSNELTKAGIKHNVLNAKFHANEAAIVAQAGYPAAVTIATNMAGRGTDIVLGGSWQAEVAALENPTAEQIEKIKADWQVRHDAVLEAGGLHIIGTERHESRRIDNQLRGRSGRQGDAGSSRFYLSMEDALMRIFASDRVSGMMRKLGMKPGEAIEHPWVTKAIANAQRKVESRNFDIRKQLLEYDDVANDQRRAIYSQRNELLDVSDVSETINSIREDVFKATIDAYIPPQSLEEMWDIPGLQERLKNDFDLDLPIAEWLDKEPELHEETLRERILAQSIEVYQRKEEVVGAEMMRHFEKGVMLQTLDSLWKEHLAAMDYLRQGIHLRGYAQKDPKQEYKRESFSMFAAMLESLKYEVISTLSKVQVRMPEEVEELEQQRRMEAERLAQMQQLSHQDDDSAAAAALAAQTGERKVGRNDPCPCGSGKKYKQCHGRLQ

Regarding `O=C(NCc1ccc(OCC2CC2)nc1)c1c(F)cccc1F`, the Percent Effect in [1] is -0.518%; in [2], 2.63%; in assay [3], 4.21%; in [4], -0.689%; in assay [5], -5.16%; in assay [6] it was -11.8%. Further, the Percent Effect in assay [7] was 15.1%; in assay [8], 11.7%; in assay [9], 3.19%; in [10], 7.79%; in assay [11] it was -4.74%.
Consider `CN(Cc1ccccc1)CC1(O)CCCN(CC(C)(C)C)C1=O` (stereo unspecified), for which the Percent Effect in [1] was -2.06%; in assay [2], 6.94%; in assay [3], -11.8%; in assay [4] it was 18.9%; in assay [5] it was 5.15%; in [6] it was -1.77%. Moreover, the Percent Effect in assay [7] is 1.4%; in [8], -1.36%; in assay [9], 3.16%; in assay [10], 0%; in assay [11], -0.279%.
For the molecule `Cn1cc(CN2CCCN(C(=O)c3cc(Cl)cn3C)CC2)cn1`, the Percent Effect in assay [1] is -2.96%; in assay [2] it was 13.2%; in assay [3] it was -8.7%; in assay [4], -2.03%; in [5], -6.39%; in assay [6] it was -3.45%. The Percent Effect in assay [7] was 20.6%; in assay [8], 28%; in [9] it was 1.47%; in assay [10], 7.32%; in assay [11], -9.82%.
Regarding `O=C1NCCN1C1CCCN(Cc2coc(-c3ccc(F)cc3)n2)C1` (stereo unspecified), the Percent Effect is -10.2% in assay [1]; -8.11% in assay [2]; -13.5% in assay [3]; 25.4% in [4]; 10.9% in [5]; -1.29% in [6]. Also, the Percent Effect is 0.898% in [7]; 57.5% in assay [8]; 5.94% in assay [9]; 15.8% in [10]; -6.73% in assay [11].
On to `O=C1NCCCCC1Sc1nnc(-c2cccnc2)n1C1CC1` (stereo unspecified), for which the Percent Effect was -2.96% in [1]; 2.74% in [2]; 5.81% in assay [3]; 0.732% in [4]; -2.55% in assay [5]; 0% in assay [6]. Further, the Percent Effect in assay [7] was 9.23%; in assay [8], -4.55%; in [9] it was 7.53%; in assay [10], 12.5%; in assay [11], -6.68%.
As for `CN(C)C(=O)CN1CCCC2(CCN(c3ccsc3)C2=O)C1` (stereo unspecified), the Percent Effect in assay [1] was -1.45%; in assay [2], 10.7%; in [3], 2.54%; in assay [4] it was -9.8%; in [5], -5.71%; in assay [6], 0.233%. For the same molecule, the Percent Effect in assay [7] was 7.84%; in assay [8], 14.6%; in assay [9] it was -1.06%; in [10], -32%; in [11], -5.89%.
On to `CCC(=O)Nc1nnc(CCCOc2ccccc2)s1`, for which the Percent Effect in [1] was -6.68%; in assay [2], -1.33%; in [3] it was 6.74%; in assay [4], 2.25%; in assay [5] it was 1.77%; in assay [6] it was -9.68%. The Percent Effect in assay [7] is 10.3%; in assay [8] it was -7.47%; in [9], 7.41%; in assay [10], 5.13%; in assay [11] it was -0.786%.
As for `CN(CCCNc1cc(N2CCCC2CO)ncn1)S(C)(=O)=O` (stereo unspecified), the Percent Effect was -2.02% in assay [1]; 8.22% in [2]; -20.8% in assay [3]; 7.67% in [4]; -1.96% in [5]; 1.82% in assay [6]. The Percent Effect in assay [7] was 16.3%; in [8], 8.58%; in assay [9] it was 2.15%; in assay [10], 7.5%; in [11], -5.59%.
For the molecule `CCCc1n[nH]c(C2CN(C(=O)C3=COCCC3)CCO2)n1` (stereo unspecified), the Percent Effect in assay [1] is -3.49%; in [2], 2.63%; in assay [3] it was -0.787%; in [4], 5.25%; in [5], 2.52%; in [6], 1.44%. Moreover, the Percent Effect in assay [7] is -2.96%; in [8], 2.6%; in assay [9], 2.46%; in [10], 1.24%; in assay [11], 10.7%.
With `COCCN1CCN(C(=O)c2cc(C(C)C)on2)[C@H]2CS(=O)(=O)C[C@H]21`, the Percent Effect in assay [1] was -4.23%; in assay [2], 1.39%; in assay [3] it was -4.33%; in assay [4], -3.43%; in [5] it was -3.6%; in assay [6] it was -0.442%. Also, the Percent Effect in [7] was 17.2%; in assay [8], -5.77%; in [9], 2.1%; in [10], 0%; in assay [11], -2.65%.
On to `CCS(=O)(=O)N1CCC(c2nnc(CN3CCCC3)n2C2CC2)CC1`, for which the Percent Effect in assay [1] is -1.74%; in [2], 8%; in assay [3], -4.77%; in assay [4], 9.36%; in assay [5] it was 2.82%; in assay [6] it was 12.5%. For the same molecule, the Percent Effect in assay [7] is 3.49%; in assay [8], 19.7%; in [9] it was 7.1%; in assay [10] it was 16.1%; in assay [11], -7.31%.
